For the first assay, the target named is PUM1 PUF domain R5-LQR (Homo sapiens, UniProt Q14671 828-1176, C1007L;R1008Q;Q1011R). Briefly: yeast three-hybrid, YBZ-1, SC-Leu-His + 0.5 mM 3-AT, 4 days. The settings on record: tags: N-Gal4 AD-HA kept; label: inside an RPR1-promoter hybrid RNA with tandem MS2 sites; ssRNA. The gist of the method:
(§1)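 Repeat regions from input (SC-Leu) and selection (SC-Leu-His + 0.5 mM 3-AT) plates were PCR-amplified and Illumina-sequenced after four days of growth. The cells were strain YBZ-1 with a LexA–MS2 coat fusion and a HIS3 reporter, co-expressing Pumilio-1 PUF domain libraries and matching RNA elements from a centromeric plasmid. The interaction score is the log change in variant frequency from input to selection, taken in log2 with a pseudocount of 1 for absent variants.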
Sequence of PUM1 PUF domain R5-LQR (Q14671 828-1176 C1007L/R1008Q/Q1011R): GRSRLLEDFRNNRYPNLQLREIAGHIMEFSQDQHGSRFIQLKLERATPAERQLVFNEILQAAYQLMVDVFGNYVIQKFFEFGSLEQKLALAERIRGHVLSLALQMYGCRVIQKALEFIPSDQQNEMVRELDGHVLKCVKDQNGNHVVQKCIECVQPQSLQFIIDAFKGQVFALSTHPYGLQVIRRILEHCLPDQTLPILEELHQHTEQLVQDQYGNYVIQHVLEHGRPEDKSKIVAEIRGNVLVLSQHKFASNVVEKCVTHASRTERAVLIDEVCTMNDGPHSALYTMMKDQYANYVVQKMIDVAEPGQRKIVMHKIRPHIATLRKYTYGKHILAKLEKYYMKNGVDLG
Sequence of PUM1 PUF domain R4-MRG (Q14671 828-1176 N971M/H972R/Q975G): as the sequence (Q14671 828-1176 C1007L/R1008Q/Q1011R) above, with N144M, H145R, Q148G, L180C, Q181R, R184Q counted along it
Sequence of PUM1 PUF domain R3-RCG (Q14671 828-1176 C935R/R936C/Q939G): as the sequence (Q14671 828-1176 C1007L/R1008Q/Q1011R) above, with C108R, R109C, Q112G, L180C, Q181R, R184Q counted along it
Take “GGCUAGAACUAGUGGAUCCCCCGGCGCCCGGCGGCUCGAGCCCGGGUAAGUGUUAAUAGUCUGCAUGCCGCCGGGCGCCAUGCCUGCAGGUCGACUCUAGAAAACAUG”: the binding signal is 2.83 log2 enrichment (interaction score).
As to “GGCUAGAACUAGUGGAUCCCCCGGCGCCCGGCGGCUCGAGCCCGGGUAAGUGUCAAUAGUCUGCAUGCCGCCGGGCGCCAUGCCUGCAGGUCGACUCUAGAAAACAUG”, the binding signal was 3.47 log2 enrichment (interaction score).
On the same count and under the same terms, the same measure for “GGCUAGAACUAGUGGAUCCCCCGGCGCCCGGCGGCUCGAGCCCGGGUAAGUGUAAAUAGUCUGCAUGCCGCCGGGCGCCAUGCCUGCAGGUCGACUCUAGAAAACAUG”: 1.81 log2 enrichment (interaction score).

For another assay, the target named is PUM1 PUF domain R5-ERV (Homo sapiens, UniProt Q14671 828-1176, C1007E;Q1011V). The assay is described as above. The following applies: tags: N-Gal4 AD-HA kept; label: inside an RPR1-promoter hybrid RNA with tandem MS2 sites; ssRNA. The gist of the method: as §1
Sequence of PUM1 PUF domain R5-ERV (Q14671 828-1176 C1007E/Q1011V): as the sequence (Q14671 828-1176 C1007L/R1008Q/Q1011R) above, with L180E, Q181R, R184V counted along it
In the case of “GGCUAGAACUAGUGGAUCCCCCGGCGCCCGGCGGCUCGAGCCCGGGUAAGUGUGAAUAGUCUGCAUGCCGCCGGGCGCCAUGCCUGCAGGUCGACUCUAGAAAACAUG”, the binding signal is 3.34 log2 enrichment (interaction score).
In the case of “GGCUAGAACUAGUGGAUCCCCCGGCGCCCGGCGGCUCGAGCCCGGGUAAGUGUCAAUAGUCUGCAUGCCGCCGGGCGCCAUGCCUGCAGGUCGACUCUAGAAAACAUG”, the binding signal is 2.93 log2 enrichment (interaction score).
Still for that read-out and setting: under “GGCUAGAACUAGUGGAUCCCCCGGCGCCCGGCGGCUCGAGCCCGGGUAAGUGUAAAUAGUCUGCAUGCCGCCGGGCGCCAUGCCUGCAGGUCGACUCUAGAAAACAUG” stands 5.11 log2 enrichment (interaction score).

Another assay concerns the target PUM1 PUF domain R3-RCG (Homo sapiens, UniProt Q14671 828-1176, C935R;R936C;Q939G). The description is as above. The following applies: tags: N-Gal4 AD-HA kept; label: inside an RPR1-promoter hybrid RNA with tandem MS2 sites; ssRNA. In short, it runs like this: as §1
Consider “GGCUAGAACUAGUGGAUCCCCCGGCGCCCGGCGGCUCGAGCCCGGGUAAGUGUAAGUAGUCUGCAUGCCGCCGGGCGCCAUGCCUGCAGGUCGACUCUAGAAAACAUG”, for which the binding signal is 2.96 log2 enrichment (interaction score).
“GGCUAGAACUAGUGGAUCCCCCGGCGCCCGGCGGCUCGAGCCCGGGUAAGUGUAAUUAGUCUGCAUGCCGCCGGGCGCCAUGCCUGCAGGUCGACUCUAGAAAACAUG”: the binding signal was 3.58 log2 enrichment (interaction score).
In the case of “GGCUAGAACUAGUGGAUCCCCCGGCGCCCGGCGGCUCGAGCCCGGGUAAGUGUAAAUAGUCUGCAUGCCGCCGGGCGCCAUGCCUGCAGGUCGACUCUAGAAAACAUG”, the binding signal was 0.63 log2 enrichment (interaction score).

The next assay addresses PUM1 PUF domain R4-MRG (Homo sapiens, UniProt Q14671 828-1176, N971M;H972R;Q975G). Described as above. The following applies: tags: N-Gal4 AD-HA kept; label: inside an RPR1-promoter hybrid RNA with tandem MS2 sites; ssRNA. The gist of the method: as §1
Take “GGCUAGAACUAGUGGAUCCCCCGGCGCCCGGCGGCUCGAGCCCGGGUAAGUGUAUAUAGUCUGCAUGCCGCCGGGCGCCAUGCCUGCAGGUCGACUCUAGAAAACAUG”: the binding signal was 1.61 log2 enrichment (interaction score).
For “GGCUAGAACUAGUGGAUCCCCCGGCGCCCGGCGGCUCGAGCCCGGGUAAGUGUACAUAGUCUGCAUGCCGCCGGGCGCCAUGCCUGCAGGUCGACUCUAGAAAACAUG”, the binding signal is 1.34 log2 enrichment (interaction score).
“GGCUAGAACUAGUGGAUCCCCCGGCGCCCGGCGGCUCGAGCCCGGGUAAGUGUAAAUAGUCUGCAUGCCGCCGGGCGCCAUGCCUGCAGGUCGACUCUAGAAAACAUG”: the binding signal was 2.56 log2 enrichment (interaction score).

(Values after article PMC8384837, “Expanding the binding specificity for RNA recognition by a PUF domain”.)
